Experimental data: the supplement of paper PMC11732987, “Enantioselective OTUD7B fragment discovery through chemoproteomics screening and high-throughput optimisation” (Communications Chemistry, 2025)

What was measured:
Test in all cases: log2 ratio of Biotin-Ahx-Ub-VS probe labelling (fragment/DMSO); higher = less target engagement (more negative = stronger competition), active = hit call of the paper (q ≤ 0.05, log2 ratio ≤ -1)
Details in all cases: compound concentration: 200 uM; treatment time: 3 h
USP34 = USP34 (UniProt Q70CQ2)
Summary of the method: (§1)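 Average log2 ratios of fragment over vehicle were obtained by unpaired t-test from global-median-normalised Spectronaut label-free quantities. Proteins with ≥2 unique peptides were included. HEK293T lysate (495 µg per sample) was treated in triplicate with fragment at 200 µM or vehicle for 3 h, then with Biotin-Ahx-Ub-VS at 0.5 µM final for 1 h, and labelled DUBs were NeutrAvidin-enriched and run by diaPASEF LC-MS/MS.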

USP36 = molecular target: T1, USP36 (UniProt Q9P275)
T1 sequence (whole entry): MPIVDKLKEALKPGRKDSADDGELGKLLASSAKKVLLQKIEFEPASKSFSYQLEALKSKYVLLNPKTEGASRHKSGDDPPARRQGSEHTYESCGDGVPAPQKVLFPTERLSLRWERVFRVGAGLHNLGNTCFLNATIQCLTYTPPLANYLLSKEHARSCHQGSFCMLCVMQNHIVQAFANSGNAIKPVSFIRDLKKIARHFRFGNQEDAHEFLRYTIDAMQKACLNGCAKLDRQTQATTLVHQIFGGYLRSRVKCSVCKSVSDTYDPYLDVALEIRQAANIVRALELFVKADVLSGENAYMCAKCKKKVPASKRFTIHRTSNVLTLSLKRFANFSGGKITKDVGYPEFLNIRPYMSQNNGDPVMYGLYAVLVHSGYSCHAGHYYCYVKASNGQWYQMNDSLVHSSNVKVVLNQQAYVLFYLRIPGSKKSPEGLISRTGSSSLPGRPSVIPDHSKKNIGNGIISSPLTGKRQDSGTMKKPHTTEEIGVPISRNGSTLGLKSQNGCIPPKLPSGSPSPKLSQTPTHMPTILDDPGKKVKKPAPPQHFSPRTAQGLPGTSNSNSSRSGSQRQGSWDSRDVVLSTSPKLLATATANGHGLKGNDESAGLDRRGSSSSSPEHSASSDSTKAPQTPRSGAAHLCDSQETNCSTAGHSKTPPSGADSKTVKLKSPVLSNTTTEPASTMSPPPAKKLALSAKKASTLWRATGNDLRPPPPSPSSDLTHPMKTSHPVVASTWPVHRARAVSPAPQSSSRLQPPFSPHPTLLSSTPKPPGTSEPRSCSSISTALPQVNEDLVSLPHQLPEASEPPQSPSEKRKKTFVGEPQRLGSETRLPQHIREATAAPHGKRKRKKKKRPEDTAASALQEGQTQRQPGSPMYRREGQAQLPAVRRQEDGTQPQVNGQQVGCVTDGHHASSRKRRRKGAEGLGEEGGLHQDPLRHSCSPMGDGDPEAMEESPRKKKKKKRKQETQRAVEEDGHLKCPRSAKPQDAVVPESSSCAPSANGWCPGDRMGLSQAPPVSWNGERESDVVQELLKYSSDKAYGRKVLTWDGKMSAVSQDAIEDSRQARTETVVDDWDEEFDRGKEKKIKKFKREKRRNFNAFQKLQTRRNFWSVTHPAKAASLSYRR
Summary of the method: as §1

USP38 = molecular target: T2, USP38 (UniProt Q8NB14)
T2 sequence (whole entry): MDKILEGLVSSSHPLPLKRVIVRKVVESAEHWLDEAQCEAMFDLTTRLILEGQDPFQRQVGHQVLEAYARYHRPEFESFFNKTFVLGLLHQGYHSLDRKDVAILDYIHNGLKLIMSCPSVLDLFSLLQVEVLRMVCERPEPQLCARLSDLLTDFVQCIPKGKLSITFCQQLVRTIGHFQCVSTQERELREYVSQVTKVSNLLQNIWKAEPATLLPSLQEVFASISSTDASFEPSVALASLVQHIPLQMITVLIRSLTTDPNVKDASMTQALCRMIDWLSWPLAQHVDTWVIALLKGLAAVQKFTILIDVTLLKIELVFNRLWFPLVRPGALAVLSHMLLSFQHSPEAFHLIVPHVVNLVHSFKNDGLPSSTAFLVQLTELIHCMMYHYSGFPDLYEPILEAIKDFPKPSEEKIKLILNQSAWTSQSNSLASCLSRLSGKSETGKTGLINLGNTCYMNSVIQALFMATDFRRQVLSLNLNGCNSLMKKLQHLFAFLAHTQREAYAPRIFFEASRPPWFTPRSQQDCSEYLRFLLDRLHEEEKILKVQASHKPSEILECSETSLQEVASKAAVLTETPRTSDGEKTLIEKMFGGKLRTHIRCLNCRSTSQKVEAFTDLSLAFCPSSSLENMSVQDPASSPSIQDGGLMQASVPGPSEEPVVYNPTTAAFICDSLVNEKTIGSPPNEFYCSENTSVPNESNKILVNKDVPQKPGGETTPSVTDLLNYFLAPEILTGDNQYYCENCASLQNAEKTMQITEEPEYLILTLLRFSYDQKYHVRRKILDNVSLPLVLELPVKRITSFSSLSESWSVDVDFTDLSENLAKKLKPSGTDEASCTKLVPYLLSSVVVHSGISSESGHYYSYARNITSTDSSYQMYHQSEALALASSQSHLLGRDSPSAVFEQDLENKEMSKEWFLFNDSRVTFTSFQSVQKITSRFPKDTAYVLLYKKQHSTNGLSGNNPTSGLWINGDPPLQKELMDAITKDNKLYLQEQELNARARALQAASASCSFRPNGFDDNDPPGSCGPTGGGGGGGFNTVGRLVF
Summary of the method: as §1

USP39 = molecular target: T3, USP39 (UniProt Q53GS9)
T3 sequence (whole entry): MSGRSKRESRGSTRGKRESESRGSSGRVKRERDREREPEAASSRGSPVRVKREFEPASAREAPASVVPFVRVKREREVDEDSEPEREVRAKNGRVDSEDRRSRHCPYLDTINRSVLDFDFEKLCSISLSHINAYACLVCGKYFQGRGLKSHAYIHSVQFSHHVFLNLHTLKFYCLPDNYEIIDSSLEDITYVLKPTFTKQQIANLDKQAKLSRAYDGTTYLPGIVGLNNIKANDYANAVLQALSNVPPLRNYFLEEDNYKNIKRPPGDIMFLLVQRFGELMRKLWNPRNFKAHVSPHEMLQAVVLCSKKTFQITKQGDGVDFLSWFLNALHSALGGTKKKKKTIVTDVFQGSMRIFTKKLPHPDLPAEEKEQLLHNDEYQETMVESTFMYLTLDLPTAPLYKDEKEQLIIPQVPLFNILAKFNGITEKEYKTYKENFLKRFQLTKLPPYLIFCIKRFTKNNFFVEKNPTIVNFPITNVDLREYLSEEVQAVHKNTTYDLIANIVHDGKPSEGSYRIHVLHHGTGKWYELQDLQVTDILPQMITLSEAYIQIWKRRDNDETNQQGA
Summary of the method: as §1

USP4 = molecular target: T4, USP4 (UniProt Q13107)
T4 sequence (whole entry): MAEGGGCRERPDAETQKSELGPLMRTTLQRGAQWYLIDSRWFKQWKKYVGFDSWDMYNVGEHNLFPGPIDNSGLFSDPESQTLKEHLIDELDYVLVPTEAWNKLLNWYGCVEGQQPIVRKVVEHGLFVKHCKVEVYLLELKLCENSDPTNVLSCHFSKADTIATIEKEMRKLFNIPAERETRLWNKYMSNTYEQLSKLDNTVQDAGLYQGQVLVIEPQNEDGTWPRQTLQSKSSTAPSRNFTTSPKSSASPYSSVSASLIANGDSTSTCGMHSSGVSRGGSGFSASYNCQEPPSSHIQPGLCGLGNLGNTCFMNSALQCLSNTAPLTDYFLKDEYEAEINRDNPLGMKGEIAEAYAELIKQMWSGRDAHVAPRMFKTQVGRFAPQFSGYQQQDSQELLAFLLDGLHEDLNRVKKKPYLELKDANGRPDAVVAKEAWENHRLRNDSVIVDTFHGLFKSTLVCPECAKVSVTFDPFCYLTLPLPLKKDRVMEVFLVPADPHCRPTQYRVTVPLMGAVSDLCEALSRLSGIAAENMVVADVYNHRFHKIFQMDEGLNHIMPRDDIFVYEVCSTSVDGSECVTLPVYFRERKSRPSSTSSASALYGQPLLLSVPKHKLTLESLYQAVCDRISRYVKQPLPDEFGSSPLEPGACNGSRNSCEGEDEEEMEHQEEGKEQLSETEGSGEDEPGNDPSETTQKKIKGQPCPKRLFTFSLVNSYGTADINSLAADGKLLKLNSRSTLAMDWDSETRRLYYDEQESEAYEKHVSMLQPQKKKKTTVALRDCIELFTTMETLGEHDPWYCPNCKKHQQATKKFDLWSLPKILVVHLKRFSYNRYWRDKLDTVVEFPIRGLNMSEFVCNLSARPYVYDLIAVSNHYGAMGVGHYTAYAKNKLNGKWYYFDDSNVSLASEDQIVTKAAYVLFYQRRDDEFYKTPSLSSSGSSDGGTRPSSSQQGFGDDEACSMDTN
Summary of the method: as §1

Measured: log2 ratio of Biotin-Ahx-Ub-VS probe labelling

USP34, sequence (Q70CQ2 whole entry, the tested form may be a part): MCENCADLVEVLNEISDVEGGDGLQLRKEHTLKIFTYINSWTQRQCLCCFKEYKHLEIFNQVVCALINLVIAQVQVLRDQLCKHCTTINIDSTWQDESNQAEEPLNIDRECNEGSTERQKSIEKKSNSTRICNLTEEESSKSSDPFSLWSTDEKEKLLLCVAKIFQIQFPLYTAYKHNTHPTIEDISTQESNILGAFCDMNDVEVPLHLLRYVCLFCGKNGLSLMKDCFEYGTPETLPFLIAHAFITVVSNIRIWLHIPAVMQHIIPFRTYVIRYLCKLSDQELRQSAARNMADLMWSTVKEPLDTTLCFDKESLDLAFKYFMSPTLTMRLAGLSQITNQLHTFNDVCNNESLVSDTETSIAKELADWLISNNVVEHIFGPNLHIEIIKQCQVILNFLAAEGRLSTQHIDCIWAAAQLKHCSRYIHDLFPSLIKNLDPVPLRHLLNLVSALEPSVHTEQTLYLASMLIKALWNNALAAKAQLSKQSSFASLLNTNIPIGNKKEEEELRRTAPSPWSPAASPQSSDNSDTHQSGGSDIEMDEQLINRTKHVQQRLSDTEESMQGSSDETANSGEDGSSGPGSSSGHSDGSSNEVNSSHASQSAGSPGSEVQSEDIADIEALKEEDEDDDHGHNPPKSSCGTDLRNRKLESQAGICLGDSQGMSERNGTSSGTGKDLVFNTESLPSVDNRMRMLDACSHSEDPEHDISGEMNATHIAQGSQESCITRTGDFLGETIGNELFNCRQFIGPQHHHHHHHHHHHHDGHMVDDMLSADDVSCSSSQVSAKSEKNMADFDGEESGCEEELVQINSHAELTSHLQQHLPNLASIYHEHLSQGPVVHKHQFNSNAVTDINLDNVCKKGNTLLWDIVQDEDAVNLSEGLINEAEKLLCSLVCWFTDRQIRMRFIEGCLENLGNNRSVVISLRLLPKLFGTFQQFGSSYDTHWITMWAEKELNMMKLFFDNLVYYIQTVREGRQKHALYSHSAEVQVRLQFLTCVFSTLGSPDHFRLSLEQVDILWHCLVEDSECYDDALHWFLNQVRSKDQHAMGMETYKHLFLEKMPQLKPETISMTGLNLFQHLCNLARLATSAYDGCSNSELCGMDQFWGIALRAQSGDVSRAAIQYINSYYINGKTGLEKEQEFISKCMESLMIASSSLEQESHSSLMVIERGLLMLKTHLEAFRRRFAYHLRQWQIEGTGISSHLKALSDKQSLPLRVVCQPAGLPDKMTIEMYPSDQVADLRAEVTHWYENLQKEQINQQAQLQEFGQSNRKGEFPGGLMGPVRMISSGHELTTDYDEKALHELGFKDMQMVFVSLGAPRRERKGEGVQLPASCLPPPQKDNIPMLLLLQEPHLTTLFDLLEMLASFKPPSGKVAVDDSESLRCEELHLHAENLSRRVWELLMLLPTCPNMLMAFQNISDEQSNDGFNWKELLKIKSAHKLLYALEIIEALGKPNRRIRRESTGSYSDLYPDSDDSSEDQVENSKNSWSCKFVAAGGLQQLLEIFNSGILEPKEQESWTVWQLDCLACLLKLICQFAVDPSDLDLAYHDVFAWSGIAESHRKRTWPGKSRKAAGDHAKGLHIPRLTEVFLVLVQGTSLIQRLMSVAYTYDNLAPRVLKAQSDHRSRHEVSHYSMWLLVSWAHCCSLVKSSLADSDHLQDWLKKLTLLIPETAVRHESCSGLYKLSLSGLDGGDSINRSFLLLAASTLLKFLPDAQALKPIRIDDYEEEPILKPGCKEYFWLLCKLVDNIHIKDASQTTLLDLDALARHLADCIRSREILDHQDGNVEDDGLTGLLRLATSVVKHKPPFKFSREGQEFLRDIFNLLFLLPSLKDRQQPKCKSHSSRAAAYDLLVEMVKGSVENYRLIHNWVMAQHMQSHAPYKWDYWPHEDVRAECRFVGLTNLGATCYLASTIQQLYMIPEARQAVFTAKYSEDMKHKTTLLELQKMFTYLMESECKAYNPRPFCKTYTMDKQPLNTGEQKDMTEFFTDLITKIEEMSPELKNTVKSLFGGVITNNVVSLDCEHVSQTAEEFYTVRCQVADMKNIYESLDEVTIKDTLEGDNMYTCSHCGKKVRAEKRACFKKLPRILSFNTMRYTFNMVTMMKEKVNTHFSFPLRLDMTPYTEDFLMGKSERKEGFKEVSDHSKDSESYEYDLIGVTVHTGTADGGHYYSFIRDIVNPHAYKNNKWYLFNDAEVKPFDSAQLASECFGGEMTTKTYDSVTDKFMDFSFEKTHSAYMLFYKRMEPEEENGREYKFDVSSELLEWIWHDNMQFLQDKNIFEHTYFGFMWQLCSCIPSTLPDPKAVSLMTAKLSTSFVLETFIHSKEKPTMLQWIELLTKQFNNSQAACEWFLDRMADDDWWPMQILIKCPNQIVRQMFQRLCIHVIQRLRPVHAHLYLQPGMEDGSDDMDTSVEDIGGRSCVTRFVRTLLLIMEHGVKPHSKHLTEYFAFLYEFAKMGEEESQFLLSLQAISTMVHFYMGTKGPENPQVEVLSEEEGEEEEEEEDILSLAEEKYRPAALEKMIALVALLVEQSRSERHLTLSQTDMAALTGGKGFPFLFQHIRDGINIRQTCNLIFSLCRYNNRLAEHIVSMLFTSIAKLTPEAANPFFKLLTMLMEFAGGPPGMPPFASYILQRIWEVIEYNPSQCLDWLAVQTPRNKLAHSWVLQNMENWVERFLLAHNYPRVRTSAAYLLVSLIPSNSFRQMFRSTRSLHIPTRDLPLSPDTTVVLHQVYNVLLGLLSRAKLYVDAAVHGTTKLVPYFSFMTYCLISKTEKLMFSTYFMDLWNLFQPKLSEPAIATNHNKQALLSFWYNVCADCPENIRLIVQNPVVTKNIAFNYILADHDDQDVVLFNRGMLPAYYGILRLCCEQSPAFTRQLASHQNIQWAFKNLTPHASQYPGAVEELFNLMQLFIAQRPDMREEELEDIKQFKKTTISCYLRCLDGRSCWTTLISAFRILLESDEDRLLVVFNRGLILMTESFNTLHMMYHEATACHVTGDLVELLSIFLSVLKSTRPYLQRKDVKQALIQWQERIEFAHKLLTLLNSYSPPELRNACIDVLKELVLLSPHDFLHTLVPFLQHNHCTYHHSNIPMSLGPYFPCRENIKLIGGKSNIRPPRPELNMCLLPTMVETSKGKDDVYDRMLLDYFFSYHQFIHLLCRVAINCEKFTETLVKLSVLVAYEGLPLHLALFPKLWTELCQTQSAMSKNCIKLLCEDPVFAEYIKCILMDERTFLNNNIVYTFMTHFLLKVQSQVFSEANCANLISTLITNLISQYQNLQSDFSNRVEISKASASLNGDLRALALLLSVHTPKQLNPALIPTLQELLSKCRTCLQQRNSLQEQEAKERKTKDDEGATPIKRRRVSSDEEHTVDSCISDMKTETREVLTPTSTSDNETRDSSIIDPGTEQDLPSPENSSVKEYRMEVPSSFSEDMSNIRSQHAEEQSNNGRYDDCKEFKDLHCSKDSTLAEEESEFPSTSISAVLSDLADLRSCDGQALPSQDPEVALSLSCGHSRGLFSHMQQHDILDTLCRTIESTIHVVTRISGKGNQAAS

Cc1ccc2nnc(CNC(=O)CCl)n2c1
inactive: USP34 -0.0797 | USP36 -0.0909 | USP38 -0.0516 | USP39 -0.108 | USP4 0.17
